# Screens (PubChem BioAssay)
# Rows were chosen to be rich in hits. Some 3.5% of all compounds tested hit in one or more screens of this group.
# BoNT A protease: BoNT/A light chain protease inhibitors, primary screen, biochemical, flow cytometry, MLPCN library. Botulinum neurotoxin type A light chain protease (Clostridium botulinum A str. ATCC 3502). inhibition, % at 10 µM. AID 588499, 2011. multiplex microsphere protease substrate cleavage. 360,000 compounds, 0.17% hits; note: plate controls were buffer without enzyme for full effect and enzyme alone for no effect
# BJeLR viability: MLPCN primary cell-based screen for lethality selective to Ras in HRASV12 cells; BJeLR (HRASV12) viability, CellTiter-Glo ATP luminescence, 48 h; inhibition, % (no concentration beside the values); 300,000 compounds, 0.17% hits; in the data active = inhibition above about 50%; inconclusive = no clear call, values can overlap the other calls
# Bead autofluor: compound fluorescence in toxin protease inhibitor counterscreen; compound autofluorescence counterscreen, microsphere flow cytometry; active compounds read high; fluorescence intensity (concentration not given with the values); 360,000 compounds, 3.1% hits; in the data active = fluorescence intensity above about 16000; inconclusive = no clear call, values can overlap the other calls
# Anthrax LF prot: Bacillus anthracis LF protease inhibitors, primary screen, biochemical, multiplex microsphere, MLPCN library; inhibition, % at 10 µM; Lethal factor (Bacillus anthracis), P15917; AID 588501, 2011; 360,000 compounds, 0.12% hits; multiplex microsphere protease cleavage assay; note: plate controls were buffer without enzyme for full effect and enzyme alone for no effect
# Target sequence (P15917 whole entry, looked up): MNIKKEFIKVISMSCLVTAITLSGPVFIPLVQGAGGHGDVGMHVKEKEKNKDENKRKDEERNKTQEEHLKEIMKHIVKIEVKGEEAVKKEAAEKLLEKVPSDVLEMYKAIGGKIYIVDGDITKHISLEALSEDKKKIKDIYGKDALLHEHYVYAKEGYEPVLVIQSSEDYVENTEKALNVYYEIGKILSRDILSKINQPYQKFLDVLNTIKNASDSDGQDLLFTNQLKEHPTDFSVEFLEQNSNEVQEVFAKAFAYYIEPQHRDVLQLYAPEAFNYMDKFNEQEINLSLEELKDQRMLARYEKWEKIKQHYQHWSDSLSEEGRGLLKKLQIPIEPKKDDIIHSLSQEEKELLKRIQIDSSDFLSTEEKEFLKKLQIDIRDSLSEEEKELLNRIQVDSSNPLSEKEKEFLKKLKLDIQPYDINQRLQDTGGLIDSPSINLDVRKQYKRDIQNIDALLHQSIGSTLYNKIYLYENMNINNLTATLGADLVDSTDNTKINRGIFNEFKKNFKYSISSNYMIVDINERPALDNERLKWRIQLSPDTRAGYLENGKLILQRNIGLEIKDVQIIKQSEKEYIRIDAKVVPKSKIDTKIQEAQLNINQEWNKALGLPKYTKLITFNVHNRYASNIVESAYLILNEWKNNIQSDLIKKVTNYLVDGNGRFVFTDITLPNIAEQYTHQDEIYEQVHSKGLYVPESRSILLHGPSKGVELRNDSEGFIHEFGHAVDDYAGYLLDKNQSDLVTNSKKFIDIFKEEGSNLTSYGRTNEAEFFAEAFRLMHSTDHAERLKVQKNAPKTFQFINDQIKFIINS
# BoNT F protease: BoNT/F light chain protease inhibitors, primary screen, biochemical, flow cytometry, MLPCN library | Botulinum neurotoxin type F light chain protease (Clostridium botulinum) | Multiplex microsphere protease cleavage assay | inhibition, % at 10 µM | 360,000 compounds, 0.22% hits | AID 588497, 2011; in the data active = inhibition above about 35%, passing the limit was not always enough; inconclusive = no clear call, values can overlap the other calls; note: plate controls were buffer without enzyme for full effect and enzyme alone for no effect
# * hit, by the source's call; ? = inconclusive; . = not tested or not shown. Cut-off read from the data, not from the text of the source, unless noted: active = inhibition above about 30%; inconclusive = no clear call, values can overlap the other calls; inactive = below that.
SMILES,BoNT A protease,BJeLR viability,Bead autofluor,Anthrax LF prot,BoNT F protease
COc1ccc(NC(=O)C2(C)CCCN(C(C)C)C2)cc1F (configuration not stated),0,.,4030,2,2
O=C(O)C1CC(=O)N(c2ccc(OCc3ccccc3)cc2)C1 (configuration not stated),3,2,21268*,1,4
CCc1cc2c(SCC(=O)NC3CCCC3)ncnc2s1,0,.,2901,-1,-2
O=C(c1cccc(C(F)(F)F)c1)N1CCC(O)(CS(=O)(=O)Cc2ccc(Cl)cc2)CC1,-3,-8,17295*,-3,-8
OCCN(Cc1ccccc1)Cc1ccccc1Cl,?,9,23592*,-3,-1
Cc1ccc(S(=O)(=O)Cc2c(C)noc2C)cc1,-1,2,22977*,-10,-4
COc1cccc(/C=N/NC(=O)CC2C(=O)NN=C2C)c1O (configuration not stated),1,3,20430*,-3,-1
Cc1ccc(N(C(=O)c2snc(C(N)=O)c2N)C(C(=O)NCCC(C)C)c2ccco2)cc1 (configuration not stated),0,2,4285,-3,-3
O=C1C(Cl)=C(NCCCN2CCOCC2)C(=O)N1CCc1ccccc1,0,8,22919*,-9,-2
Cc1cnc(NC(=O)C(C)N2C(=O)C3CC=CCC3C2=O)s1 (configuration not stated),-3,-4,17257*,-2,-4
CC1=C(C(=O)OC(C)C)C(c2ccc(N(C)C)cc2)C2=C(CC(C)(C)CC2=O)N1 (configuration not stated),1,-10,4515,0,8
Cn1cccc1C(=O)OCC(=O)N1CCN(c2ccccc2)CC1,0,.,3865,-2,-6
CC(=O)OC[C@@H]1CN(Cc2ccccc2)C[C@H](n2cnc3c(NCC(C)C)ncnc32)O1,0,.,3722,-6,0
O=C(O)c1ccc(Cl)c(S(=O)(=O)NCc2cccnc2)c1,-1,-2,3280,-2,0
CCn1c(NC(=O)c2ccco2)c(-c2ccccc2Cl)c(=O)c2ccccc21,1,-4,23199*,3,5
CCOc1cc(C)nc(Oc2ccc(=O)[nH]n2)n1,?,3,23697*,-4,2
CC(C)CCNC(=O)CN(CCCN1CCOCC1)C(=O)Cn1nnc(-c2ccc(F)cc2)n1,4,2,22173*,1,5
COC(=O)c1cccc(NC(=O)CSc2nnnn2C)c1,0,3,2755,0,0
O=C(O)CCn1c(=O)sc2ccccc21,0,-6,4244,0,-1
Cc1oc2nc(SCC(=O)NCCCO)nc(N)c2c1C,-1,4,22217*,-2,0
COc1ccc(C2=NOC(C(=O)NCc3ccco3)C2)cc1 (configuration not stated),8,19,20757*,-14,9
CCOC(=O)c1ccc(CSc2ncn[nH]2)o1,0,1,4397,-11,-7
CN1CCN(c2ncnc3c2ncn3[C@H]2CN(Cc3ccc(C(=O)O)cc3)C[C@@H](CO)O2)CC1,0,.,3873,-4,1
CCOC(=O)CC(=O)CSc1ccc2nnc(-c3ccc(F)cc3)n2n1,1,-4,10492,0,5
CC(C)CCOP(=O)(c1ccc(N(C)C)cc1)C(O)c1ccccn1 (configuration not stated),1,3,16641*,3,0
SMILES,BoNT A protease,BJeLR viability,Bead autofluor,Anthrax LF prot,BoNT F protease
Cc1ccc(C)c(CC(=O)N2CCCC(c3cc(C(=O)Nc4ccccc4Cl)no3)C2)c1 (configuration not stated),-1,.,3888,3,-4
CCN1C(=O)[C@H]2[C@@H](c3ccc(C)cc3)N[C@]3(CCCN(Cc4cccn4C)C3=O)[C@H]2C1=O,1,.,2849,-10,0
CC(C)(C)CC(C)(C)Nc1c(-c2ccc(O)cc2)nc2cnccn12,-2,-6,16574*,-2,-1
CCC1(C)CN=C(c2ccccc2)NC1 (configuration not stated),0,.,3808,7,-6
COC(=O)[C@]12CCCCC=C1N(Cc1ccc(Cl)cc1Cl)C(=O)[C@H](CC(=O)N1CCN(C(=O)C3CC3)CC1)C2,0,.,5560,5,6
CCCNC(=O)C1(C)CCCN(Cc2cc(-c3ccccc3)n(C)n2)C1 (configuration not stated),0,.,3370,-5,6
Cc1ccc(C2C(C#N)=C(N)N(c3ncn[nH]3)C3=C2C(=O)CC(C)(C)C3)cc1 (configuration not stated),0,-7,3318,2,3
O=C(NCc1cccnc1)c1noc2c1CCCC2,4,-2,21847*,-9,2
O=C(NCCC1=CCCCC1)C1CCN(S(=O)(=O)N2CCOCC2)CC1,-2,-2,20881*,-2,-4
C[C@@H]1CN([C@@H](C)CO)C(=O)CCCn2nncc2CO[C@H]1CN(C)C(=O)c1ccc2ccn(C)c2c1,0,.,3967,1,-1
COc1ccc(NC(=O)C2C3C=CC(C3)C2C(=O)NCc2ccco2)cc1 (configuration not stated),-1,-3,16864*,0,-1
O=S(=O)(c1ccc(F)cc1)N1CCC(N2CCCCCC2)CC1,0,-3,16305*,-4,-1
C/C(CC(=O)Nc1ccccn1)=N\NC(=O)Cc1cccc2ccccc12,?,3,23733*,0,-3
COc1cc2c(c(OC)c1OC)-c1ccc(O)c(=O)cc1C(NC(C)=O)CC2 (configuration not stated),-4,57*,3158,-4,-13
Cc1c(Cl)cccc1N=c1c([N+](=O)[O-])nn(-c2ccccc2)n1O,-1,5,11211,-2,-9
O=C(CCCc1nc(-c2ccccc2)no1)Nc1cccnc1,-1,-7,4183,2,-6
CCCNC(=S)Nc1ccc2nc(-c3ccccn3)c(-c3ccccn3)nc2c1,?,-15,21151*,8,-1
CCN(CC)c1ccc(C=C2C(=O)NC(=S)NC2=O)cc1,-4,51*,4317,3,-6
CC(=O)Nc1nc(C)c(Oc2ccccc2)c(=O)[nH]1,2,2,20911*,-12,3
CCS(=O)(=O)NC(C)C(c1cccs1)N1CCN(c2ccc(OC)cc2)CC1 (configuration not stated),0,6,5120,-8,-2
CC1C(=O)OC(c2ccc(Cl)cc2)C(C)(C)C1=O (configuration not stated),-4,-2,2947,-6,-38
O=C(NCc1cccs1)c1ccc(Cl)s1,-2,10,24555*,-1,-4
CCOc1ccc(NC(=O)CCC(=O)N/N=C2\CCCc3ccccc32)cc1,0,.,5619,1,-4
